Results reported in ChEMBL document CHEMBL5724796, “Tm Shift (DSF) assay results for EUbOPEN Chemogenomics Library” (2024).

Legend:
Settings in all cases: Compound concentration 20.0 uM
[1] = target: Tyrosine-protein kinase ABL1 (Homo sapiens) (UniProt P00519)
[2] = target: Bromodomain-containing protein 4 (Homo sapiens) (UniProt O60885)
[3] = target: Cyclin-dependent kinase 2 (Homo sapiens) (UniProt P24941)
[4] = target: Casein kinase I isoform delta (Homo sapiens) (UniProt P48730)
[5] = target: Glycogen synthase kinase-3 beta (Homo sapiens) (UniProt P49841)
Sequence of Glycogen synthase kinase-3 beta (Homo sapiens) (P49841 whole entry, looked up): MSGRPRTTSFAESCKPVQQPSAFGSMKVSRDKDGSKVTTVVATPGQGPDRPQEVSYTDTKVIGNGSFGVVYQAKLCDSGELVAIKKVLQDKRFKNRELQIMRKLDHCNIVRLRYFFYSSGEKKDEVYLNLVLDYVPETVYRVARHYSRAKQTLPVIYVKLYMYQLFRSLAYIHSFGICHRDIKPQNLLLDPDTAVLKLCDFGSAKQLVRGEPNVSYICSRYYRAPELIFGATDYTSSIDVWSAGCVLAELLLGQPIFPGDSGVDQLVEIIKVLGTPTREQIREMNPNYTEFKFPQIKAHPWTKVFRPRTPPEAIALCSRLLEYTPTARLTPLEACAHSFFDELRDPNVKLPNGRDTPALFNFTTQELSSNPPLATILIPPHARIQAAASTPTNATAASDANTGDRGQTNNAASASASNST

[6] = target: Mitogen-activated protein kinase 1 (Homo sapiens) (UniProt P28482)
Sequence of Mitogen-activated protein kinase 1 (Homo sapiens) (P28482 whole entry): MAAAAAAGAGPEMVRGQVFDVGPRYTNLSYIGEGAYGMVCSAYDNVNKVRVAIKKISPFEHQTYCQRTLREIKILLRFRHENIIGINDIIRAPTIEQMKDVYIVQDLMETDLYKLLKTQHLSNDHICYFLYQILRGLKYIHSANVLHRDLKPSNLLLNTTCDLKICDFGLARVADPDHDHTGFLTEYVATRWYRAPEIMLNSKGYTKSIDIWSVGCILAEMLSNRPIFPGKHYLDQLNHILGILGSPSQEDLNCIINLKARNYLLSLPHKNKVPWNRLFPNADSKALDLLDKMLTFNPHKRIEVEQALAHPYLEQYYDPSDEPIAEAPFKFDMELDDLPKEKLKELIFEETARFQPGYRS

[7] = target: T1, Aurora kinase A (Homo sapiens) (UniProt O14965)
T1 sequence (whole entry): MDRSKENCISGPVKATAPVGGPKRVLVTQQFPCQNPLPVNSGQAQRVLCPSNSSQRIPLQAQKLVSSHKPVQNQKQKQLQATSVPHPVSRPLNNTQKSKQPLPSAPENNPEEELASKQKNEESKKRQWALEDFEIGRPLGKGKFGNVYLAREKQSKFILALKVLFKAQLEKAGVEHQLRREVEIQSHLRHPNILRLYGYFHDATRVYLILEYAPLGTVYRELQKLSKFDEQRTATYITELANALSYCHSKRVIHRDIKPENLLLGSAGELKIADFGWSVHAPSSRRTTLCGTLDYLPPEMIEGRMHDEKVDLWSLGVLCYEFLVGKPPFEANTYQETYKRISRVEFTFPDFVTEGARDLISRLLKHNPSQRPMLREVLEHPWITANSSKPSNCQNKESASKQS

[8] = target: T2, Transcription intermediary factor 1-alpha (Homo sapiens) (UniProt O15164)
T2 sequence (whole entry): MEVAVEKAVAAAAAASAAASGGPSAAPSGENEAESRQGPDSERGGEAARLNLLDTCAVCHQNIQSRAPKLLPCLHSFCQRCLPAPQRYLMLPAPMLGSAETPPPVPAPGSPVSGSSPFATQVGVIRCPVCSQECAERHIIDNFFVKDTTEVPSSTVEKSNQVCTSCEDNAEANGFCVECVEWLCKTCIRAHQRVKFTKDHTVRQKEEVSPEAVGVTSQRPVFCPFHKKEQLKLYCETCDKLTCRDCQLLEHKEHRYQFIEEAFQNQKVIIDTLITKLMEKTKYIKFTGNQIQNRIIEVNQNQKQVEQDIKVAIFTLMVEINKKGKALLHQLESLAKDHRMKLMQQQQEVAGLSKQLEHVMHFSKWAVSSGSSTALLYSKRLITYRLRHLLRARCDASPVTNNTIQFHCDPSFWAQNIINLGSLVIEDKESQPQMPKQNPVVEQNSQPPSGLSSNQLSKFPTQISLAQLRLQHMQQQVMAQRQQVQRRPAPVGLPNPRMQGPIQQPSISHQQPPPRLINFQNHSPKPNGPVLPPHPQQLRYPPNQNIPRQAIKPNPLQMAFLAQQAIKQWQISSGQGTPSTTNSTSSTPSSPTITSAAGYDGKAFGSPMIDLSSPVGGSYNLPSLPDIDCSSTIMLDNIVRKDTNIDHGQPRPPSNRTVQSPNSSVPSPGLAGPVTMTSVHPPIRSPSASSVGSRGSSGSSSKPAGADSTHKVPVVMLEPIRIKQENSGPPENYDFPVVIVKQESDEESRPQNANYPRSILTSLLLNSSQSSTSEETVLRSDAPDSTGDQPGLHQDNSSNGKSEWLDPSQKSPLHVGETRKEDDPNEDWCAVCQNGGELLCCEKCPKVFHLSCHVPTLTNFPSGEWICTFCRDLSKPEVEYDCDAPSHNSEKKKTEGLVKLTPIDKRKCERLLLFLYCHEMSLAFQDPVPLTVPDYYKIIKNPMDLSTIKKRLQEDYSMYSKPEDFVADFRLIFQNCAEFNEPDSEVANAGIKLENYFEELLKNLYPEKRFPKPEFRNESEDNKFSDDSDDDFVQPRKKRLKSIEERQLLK

Sequence of Casein kinase I isoform delta (Homo sapiens) (P48730 whole entry, looked up, canonical isoform): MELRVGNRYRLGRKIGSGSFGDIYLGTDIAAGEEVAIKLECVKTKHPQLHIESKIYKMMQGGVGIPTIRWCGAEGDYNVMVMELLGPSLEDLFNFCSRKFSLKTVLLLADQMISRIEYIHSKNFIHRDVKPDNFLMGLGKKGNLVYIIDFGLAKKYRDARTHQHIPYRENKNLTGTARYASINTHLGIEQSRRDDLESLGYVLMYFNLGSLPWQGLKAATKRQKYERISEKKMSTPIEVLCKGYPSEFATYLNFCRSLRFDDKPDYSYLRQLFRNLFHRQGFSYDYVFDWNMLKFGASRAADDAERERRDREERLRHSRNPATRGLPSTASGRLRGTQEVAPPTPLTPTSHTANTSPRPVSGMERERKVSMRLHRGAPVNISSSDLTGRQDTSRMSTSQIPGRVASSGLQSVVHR
Sequence of Tyrosine-protein kinase ABL1 (Homo sapiens) (P00519 whole entry): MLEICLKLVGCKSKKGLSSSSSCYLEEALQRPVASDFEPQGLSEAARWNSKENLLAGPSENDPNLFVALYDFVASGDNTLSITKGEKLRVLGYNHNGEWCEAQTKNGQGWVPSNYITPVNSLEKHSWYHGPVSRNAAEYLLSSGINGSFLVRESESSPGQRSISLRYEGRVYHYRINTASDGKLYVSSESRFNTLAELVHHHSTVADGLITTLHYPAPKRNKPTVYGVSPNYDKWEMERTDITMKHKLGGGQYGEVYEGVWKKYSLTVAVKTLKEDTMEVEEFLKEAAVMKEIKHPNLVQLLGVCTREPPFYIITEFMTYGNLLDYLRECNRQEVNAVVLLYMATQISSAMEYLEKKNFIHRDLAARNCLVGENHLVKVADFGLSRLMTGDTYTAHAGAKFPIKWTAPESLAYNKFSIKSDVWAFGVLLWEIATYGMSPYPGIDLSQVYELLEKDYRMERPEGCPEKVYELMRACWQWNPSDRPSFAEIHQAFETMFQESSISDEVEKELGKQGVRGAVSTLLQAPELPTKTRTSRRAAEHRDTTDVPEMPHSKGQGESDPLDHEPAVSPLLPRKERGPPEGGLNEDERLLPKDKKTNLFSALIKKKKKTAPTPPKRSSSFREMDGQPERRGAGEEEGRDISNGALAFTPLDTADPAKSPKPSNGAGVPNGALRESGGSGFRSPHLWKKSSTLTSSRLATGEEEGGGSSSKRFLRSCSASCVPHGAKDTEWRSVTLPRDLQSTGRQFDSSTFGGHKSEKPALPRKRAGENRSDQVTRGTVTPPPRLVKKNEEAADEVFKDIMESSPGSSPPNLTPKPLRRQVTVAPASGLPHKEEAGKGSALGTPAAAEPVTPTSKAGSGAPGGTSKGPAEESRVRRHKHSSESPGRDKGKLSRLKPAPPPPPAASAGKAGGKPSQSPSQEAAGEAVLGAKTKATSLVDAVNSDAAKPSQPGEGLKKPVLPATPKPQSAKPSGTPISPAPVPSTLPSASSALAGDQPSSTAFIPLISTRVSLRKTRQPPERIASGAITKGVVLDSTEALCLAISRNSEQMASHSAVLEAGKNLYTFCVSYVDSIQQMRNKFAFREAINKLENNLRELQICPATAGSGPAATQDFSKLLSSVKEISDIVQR

SMILES	ΔTm [1] [°C]	ΔTm [2] [°C]	ΔTm [3] [°C]	ΔTm [4] [°C]	ΔTm [5] [°C]	ΔTm [6] [°C]	ΔTm [7] [°C]	ΔTm [8] [°C]
CN(Cc1ccccc1)c1ccc2cc(C(=O)O)c(=O)oc2c1	0.44	2.11	0.37	0.11	0	0.54	-1.09	0.17
CCCN1CCN(c2ccc(C(=O)NC3(C(=O)NCC#N)CCCCC3)cc2)CC1	0.17	-1.33	0.57	0.09	-0.34	-0.16	-0.29	-0.56
N=C(N)SCc1ccc(CN2C(=O)C(=O)c3cc(C(F)(F)F)ccc32)cc1	-0.91	-2.92	0.03	0.19	-0.71	0.42	-1.8	0
Cc1ccc([N+](=O)[O-])cc1S(=O)(=O)N(C)C	0.7	-1.98	0.09	-0.33	-0.61	0.1	-2.12	-0.39
O=C(Nc1ccc2[nH]nc(-c3ccncc3)c2c1)[C@@H]1CCN(CC(=O)N2CCN(c3ccc(-c4ncccn4)cc3)CC2)C1	1.95	-1.51	0.12	1.66	1.44	13.1	3.82	-0.46
CC(C)C(=O)c1c(C(C)C)nn2ccccc12	0.8	-2.97	0.95	0.19	-0.21	0.12	-2.35	0.7
O=C(O)[C@@H]1CCCN(C(=O)n2cnc(-c3ccc(-c4cnc(N5CCOCC5)nc4)cc3)n2)[C@H]1c1ccccc1	0.15	-1.06	-1.79	1.27	-3.37	0.69	-5.07	0
CCN(c1cc(C#CCN2CCOCC2)cc(C(=O)NCc2c(C)cc(C)[nH]c2=O)c1C)[C@H]1CC[C@H](N(C)CCOC)CC1	0.47	-1.47	0.53	0.46	-0.17	0.04	-0.54	-0.98
CC(C)(Sc1ccncc1-c1ccc(C#N)c2ccccc12)C(=O)O	-0.01	-0.37	-0.1	-0.19	-0.7	0.17	-1.93	-0.49
Cn1c(NCCN(CCO)CCCc2ccc([N+](=O)[O-])cc2)cc(=O)n(C)c1=O	-0.01	0.07	0.08	-0.29	-0.66	0.09	-1.33	0.26
CCC(=O)N[C@H]1CC[C@@H](C(=O)N(C)c2ccc(-c3nc4ccccc4o3)cc2)C1	0.54	0.67	-0.03	0.1	-0.48	-0.17	-0.05	-0.29
CC(=O)N1CCc2c(c(N3CCCc4cc(-c5cnn(C)c5)c(C(F)F)cc43)nn2C2CCOCC2)C1	0.45	0.99	-0.16	0.23	-0.52	-0.44	-1.07	-1.11
CC(c1cccc2ccccc12)n1cnc2c(=O)[nH]c(Cc3ccccc3)nc21 (stereo unspecified)	0.22	-5.4	-0.82	0.84	-1	-0.16	-3.08	-1.81
O=C(c1ccc2c(ccn2-c2ccc(F)cc2)c1)N1CC(N2CCN(C(=O)c3nccs3)CC2)C1	0.62	-3.81	-1.22	-0.29	-1.59	0	-3.69	-0.34
CCCCCCCCCCCCCCCCNNC(=O)c1cccs1	0.05	-1.37	-0.3	0.26	-1.02	0.48	-0.52	-0.93
COc1cc2c(cc1-c1c(C)noc1C)[nH]c1nc(C)nc(Nc3cc(C4CC4)nn3C)c12	0.79	14.9	-0.63	-0.39	0.26	0.59	-0.72	0.66
CC(C)(C)OC(=O)Nc1ccc(-c2cc(C(=O)NCCCCCCC(=O)NO)no2)cc1	-1.36	0	-1.64	-3.22	0	0	-4.92	-2.07
CN(C)Cc1ccc(-c2nc3cccc4c3n2CCNC4=O)cc1	0.45	0.14	0.42	-0.01	1.99	0.01	-0.64	0.79
CCc1nc2c(C)cc(N3CCN(CC(=O)N4CC(O)C4)CC3)cn2c1N(C)c1nc(-c2ccc(F)cc2)c(C#N)s1	0.01	2.78	0.06	0.35	-0.27	0.06	-2.2	0.03
C[C@H](NC(=O)c1cn(C2(C#N)CC2)cn1)C(=O)Nc1nc(-c2cccc(-c3ccn(C)n3)c2)cs1	0.58	-1.99	0.19	0.61	-0.01	-0.23	1.33	-0.79
N#Cc1cccnc1N1CCN(C(=O)c2cccc(Cc3n[nH]c(=O)c4ccccc34)c2)CC1	0.57	-2.92	0.15	0.14	-0.23	0.24	-2.06	-0.96
Cc1ncsc1-c1ccc(CNC(=O)[C@@H]2C[C@@H](O)CN2C(=O)[C@@H](NC(=O)COCCOCCOCCNC(=O)C[C@@H]2N=C(c3ccc(Cl)cc3)c3c(sc(C)c3C)-n3c(C)nnc32)C(C)(C)C)cc1	0.3	10	-1.76	0.94	0	0	0	0
